# Assay results as given in PubChem BioAssay (EPA / NIEHS).
# Records with an inconclusive call do not appear. Calls of active or inactive are those of the source. The calls were made as follows: active = hit-call score of the fitted dose curve at least 0.9, where 1 is the maximum; inconclusive = response in the unintended direction; inactive = score below 0.9.
# Key:
# [1] = biological target: Tyrosine-protein phosphatase non-receptor type 13 (Homo sapiens) (UniProt Q12923); assay: NVS_ENZ_hPTPN13: NovaScreen (NVS) Enzymatic Assay for human Protein Tyrosine Phosphatase Non-receptor Type 13 (PTPN13) (AID 2283205)
# In short: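 Cell-free assay of recombinant human PTPN13 with a fluorescent substrate, product separated by electrophoretic mobility shift and read 0.5 h after dosing. Primary screen at 25 uM in duplicate, then concentration-response up to 50 uM. Loss of signal fitted against DMSO.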
# [2] = biological target: human Raf-1 Proto-Oncogene, serine/threonine Kinase (RAF1), RAF1 (gene 5894) (UniProt P04049); assay: NVS_ENZ_hRAF1: NovaScreen (NVS) Enzymatic Assay for human Raf-1 Proto-Oncogene, serine/threonine Kinase (RAF1) (AID 2283216)
# Chain of human Raf-1 Proto-Oncogene, serine/threonine Kinase (RAF1), RAF1 (gene 5894) (P04049 whole entry, looked up): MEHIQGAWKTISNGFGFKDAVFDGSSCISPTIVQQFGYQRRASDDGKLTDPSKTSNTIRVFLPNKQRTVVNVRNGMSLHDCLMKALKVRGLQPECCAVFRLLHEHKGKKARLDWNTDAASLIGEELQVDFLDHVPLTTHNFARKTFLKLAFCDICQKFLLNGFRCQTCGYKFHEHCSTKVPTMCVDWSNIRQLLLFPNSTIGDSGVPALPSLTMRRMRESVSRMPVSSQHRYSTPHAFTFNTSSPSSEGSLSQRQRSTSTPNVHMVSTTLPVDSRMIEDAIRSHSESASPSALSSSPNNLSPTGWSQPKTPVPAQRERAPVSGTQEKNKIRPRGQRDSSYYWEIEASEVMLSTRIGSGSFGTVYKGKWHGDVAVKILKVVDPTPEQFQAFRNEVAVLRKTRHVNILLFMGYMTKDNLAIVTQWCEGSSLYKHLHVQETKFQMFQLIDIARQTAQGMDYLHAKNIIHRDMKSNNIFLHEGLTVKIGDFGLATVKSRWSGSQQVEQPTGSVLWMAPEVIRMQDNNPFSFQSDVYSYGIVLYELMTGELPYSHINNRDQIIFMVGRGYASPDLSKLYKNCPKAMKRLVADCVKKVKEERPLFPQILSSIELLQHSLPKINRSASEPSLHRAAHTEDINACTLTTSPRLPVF
# In short: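 Cell-free recombinant kinase with specific fluorescent substrate, product separated by electrophoretic mobility shift; read 1 h after dosing. Primary screen at 25 uM in duplicate; hits then run in concentration-response up to 50 uM, fitted as loss of signal versus DMSO.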
# [3] = biological target: human Sirtuin 2 (SIRT2), SIRT2 (gene 22933) (UniProt Q8IXJ6); assay: NVS_ENZ_hSIRT2: NovaScreen (NVS) Enzymatic Assay for human Sirtuin 2 (SIRT2) (AID 2283217)
# Chain of human Sirtuin 2 (SIRT2), SIRT2 (gene 22933) (Q8IXJ6 whole entry, looked up): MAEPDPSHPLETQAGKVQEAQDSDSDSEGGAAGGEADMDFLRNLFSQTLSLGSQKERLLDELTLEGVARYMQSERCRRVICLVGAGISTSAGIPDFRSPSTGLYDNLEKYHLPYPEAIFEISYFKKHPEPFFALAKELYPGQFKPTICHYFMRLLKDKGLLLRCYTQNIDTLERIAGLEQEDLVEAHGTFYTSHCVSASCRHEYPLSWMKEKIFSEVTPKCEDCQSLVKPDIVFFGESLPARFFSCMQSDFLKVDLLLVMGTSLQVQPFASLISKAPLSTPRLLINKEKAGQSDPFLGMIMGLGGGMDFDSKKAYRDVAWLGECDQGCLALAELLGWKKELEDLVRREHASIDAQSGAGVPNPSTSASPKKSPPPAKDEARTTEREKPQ
# In short: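 Cell-free recombinant human SIRT2, fluorescent substrate with product separated by electrophoretic mobility shift, 1 hr. Screened in duplicate at 25 uM; hits rerun singly in concentration-response up to 50 uM, relative to DMSO.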
# [4] = biological target: human Sirtuin 3 (SIRT3), SIRT3 (gene 23410) (UniProt Q9NTG7); assay: NVS_ENZ_hSIRT3: NovaScreen (NVS) Enzymatic Assay for human Sirtuin 3 (SIRT3) (AID 2283222)
# Chain of human Sirtuin 3 (SIRT3), SIRT3 (gene 23410) (Q9NTG7 whole entry, looked up): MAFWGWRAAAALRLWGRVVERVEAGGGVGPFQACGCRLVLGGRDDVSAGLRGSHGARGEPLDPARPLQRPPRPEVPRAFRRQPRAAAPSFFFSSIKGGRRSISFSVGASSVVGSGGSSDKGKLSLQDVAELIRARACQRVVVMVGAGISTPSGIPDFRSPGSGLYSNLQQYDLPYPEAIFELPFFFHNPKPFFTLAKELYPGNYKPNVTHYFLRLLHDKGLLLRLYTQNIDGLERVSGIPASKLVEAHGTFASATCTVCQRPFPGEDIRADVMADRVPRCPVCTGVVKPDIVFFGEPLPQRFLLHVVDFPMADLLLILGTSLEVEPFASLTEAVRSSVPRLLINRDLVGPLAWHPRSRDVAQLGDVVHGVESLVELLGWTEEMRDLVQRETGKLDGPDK
# In short: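 Cell-free enzyme assay with recombinant protein and fluorescent substrate, product separated by electrophoretic mobility shift; read 1 hour after dosing. Screened in duplicate at 25 uM, then singleton concentration-response up to 50 uM; loss of signal versus DMSO.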
# [5] = biological target: human Tropomyosin Receptor Kinase A (TRKA), NTRK1 (gene 4914) (UniProt P04629); assay: NVS_ENZ_hTrkA: NovaScreen (NVS) Enzymatic Assay for human Tropomyosin Receptor Kinase A (TRKA) (AID 2283224)
# Chain of human Tropomyosin Receptor Kinase A (TRKA), NTRK1 (gene 4914) (P04629 whole entry, looked up): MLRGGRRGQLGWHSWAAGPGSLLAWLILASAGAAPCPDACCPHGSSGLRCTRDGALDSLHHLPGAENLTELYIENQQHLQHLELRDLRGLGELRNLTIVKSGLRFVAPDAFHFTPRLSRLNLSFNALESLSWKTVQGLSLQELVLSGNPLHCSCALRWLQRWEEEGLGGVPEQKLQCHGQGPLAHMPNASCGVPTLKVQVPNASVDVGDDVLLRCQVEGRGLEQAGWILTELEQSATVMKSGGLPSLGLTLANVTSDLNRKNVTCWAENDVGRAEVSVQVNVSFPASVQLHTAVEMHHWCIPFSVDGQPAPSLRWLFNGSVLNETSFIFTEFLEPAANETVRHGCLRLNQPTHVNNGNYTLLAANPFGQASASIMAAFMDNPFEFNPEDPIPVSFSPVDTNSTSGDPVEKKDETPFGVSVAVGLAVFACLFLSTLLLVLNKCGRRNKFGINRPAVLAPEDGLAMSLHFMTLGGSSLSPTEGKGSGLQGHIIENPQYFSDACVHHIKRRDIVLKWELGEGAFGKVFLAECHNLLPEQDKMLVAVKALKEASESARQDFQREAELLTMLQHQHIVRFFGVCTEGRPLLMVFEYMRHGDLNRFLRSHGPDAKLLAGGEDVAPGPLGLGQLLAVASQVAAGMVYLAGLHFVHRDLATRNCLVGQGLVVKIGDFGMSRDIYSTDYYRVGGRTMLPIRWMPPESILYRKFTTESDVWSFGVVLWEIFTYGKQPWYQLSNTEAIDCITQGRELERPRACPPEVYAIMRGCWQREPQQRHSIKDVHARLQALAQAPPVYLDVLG
# In short: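 Recombinant human TrkA activity read after 1 h by fluorescence with electrophoretic mobility shift separating substrate and product. Primary screen in duplicate at 25 uM; actives were rerun in concentration-response up to 50 uM. Loss of signal versus DMSO.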
# [6] = biological target: human Vascular Endothelial Growth Factor Receptor 1 (VEGFR1), FLT1 (gene 2321) (UniProt P17948); assay: NVS_ENZ_hVEGFR1: NovaScreen (NVS) Enzymatic Assay for human Vascular Endothelial Growth Factor Receptor 1 (VEGFR1) (AID 2283226)
# Chain of human Vascular Endothelial Growth Factor Receptor 1 (VEGFR1), FLT1 (gene 2321) (P17948 whole entry, looked up): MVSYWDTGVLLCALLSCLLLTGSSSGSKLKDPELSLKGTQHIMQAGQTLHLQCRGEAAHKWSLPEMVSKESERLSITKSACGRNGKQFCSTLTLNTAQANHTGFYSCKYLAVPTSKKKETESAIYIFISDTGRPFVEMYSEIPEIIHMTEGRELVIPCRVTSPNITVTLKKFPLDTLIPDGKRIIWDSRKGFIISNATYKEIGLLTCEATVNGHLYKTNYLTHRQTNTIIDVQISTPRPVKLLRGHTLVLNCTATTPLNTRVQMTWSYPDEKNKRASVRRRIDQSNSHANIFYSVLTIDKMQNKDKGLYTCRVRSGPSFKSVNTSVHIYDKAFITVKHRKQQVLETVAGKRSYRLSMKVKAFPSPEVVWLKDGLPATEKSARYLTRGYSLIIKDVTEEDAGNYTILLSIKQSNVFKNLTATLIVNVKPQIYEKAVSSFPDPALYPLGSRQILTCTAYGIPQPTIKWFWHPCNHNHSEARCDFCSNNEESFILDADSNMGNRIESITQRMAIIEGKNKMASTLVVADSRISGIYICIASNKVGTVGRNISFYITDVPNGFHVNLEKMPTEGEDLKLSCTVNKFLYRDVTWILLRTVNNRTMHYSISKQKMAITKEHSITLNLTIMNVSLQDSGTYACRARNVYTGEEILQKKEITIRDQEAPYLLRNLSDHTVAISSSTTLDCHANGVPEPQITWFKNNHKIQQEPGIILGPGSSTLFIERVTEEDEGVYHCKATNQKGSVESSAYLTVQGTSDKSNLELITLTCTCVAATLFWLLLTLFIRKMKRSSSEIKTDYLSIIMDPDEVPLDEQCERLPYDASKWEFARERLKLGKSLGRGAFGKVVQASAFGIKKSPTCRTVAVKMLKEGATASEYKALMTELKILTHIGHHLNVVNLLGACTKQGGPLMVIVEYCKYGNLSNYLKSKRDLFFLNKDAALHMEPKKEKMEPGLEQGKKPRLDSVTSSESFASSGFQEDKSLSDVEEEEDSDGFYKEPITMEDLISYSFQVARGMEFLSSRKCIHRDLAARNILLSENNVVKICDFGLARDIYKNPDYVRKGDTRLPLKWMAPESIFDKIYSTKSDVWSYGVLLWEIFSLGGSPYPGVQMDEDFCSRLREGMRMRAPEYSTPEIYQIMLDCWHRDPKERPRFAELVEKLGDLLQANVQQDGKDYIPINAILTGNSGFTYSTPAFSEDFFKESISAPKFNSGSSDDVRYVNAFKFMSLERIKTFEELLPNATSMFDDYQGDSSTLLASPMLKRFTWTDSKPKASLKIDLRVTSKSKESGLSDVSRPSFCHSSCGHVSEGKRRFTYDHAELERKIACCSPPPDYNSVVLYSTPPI
# In short: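 Cell-free assay of recombinant human VEGFR1 kinase with substrate, measured 1 h after dosing; fluorescence with electrophoretic mobility-shift separation of substrate and product, referenced to DMSO; primary screen at 25 uM in duplicate, actives then run in concentration series.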
# [7] = biological target: rat Acetylcholinesterase (AChE), Ache (gene 83817) (UniProt P37136); assay: NVS_ENZ_rAChE: NovaScreen (NVS) Enzymatic Assay for rat Acetylcholinesterase (AChE) (AID 2283233)
# Chain of rat Acetylcholinesterase (AChE), Ache (gene 83817) (P37136 whole entry, looked up): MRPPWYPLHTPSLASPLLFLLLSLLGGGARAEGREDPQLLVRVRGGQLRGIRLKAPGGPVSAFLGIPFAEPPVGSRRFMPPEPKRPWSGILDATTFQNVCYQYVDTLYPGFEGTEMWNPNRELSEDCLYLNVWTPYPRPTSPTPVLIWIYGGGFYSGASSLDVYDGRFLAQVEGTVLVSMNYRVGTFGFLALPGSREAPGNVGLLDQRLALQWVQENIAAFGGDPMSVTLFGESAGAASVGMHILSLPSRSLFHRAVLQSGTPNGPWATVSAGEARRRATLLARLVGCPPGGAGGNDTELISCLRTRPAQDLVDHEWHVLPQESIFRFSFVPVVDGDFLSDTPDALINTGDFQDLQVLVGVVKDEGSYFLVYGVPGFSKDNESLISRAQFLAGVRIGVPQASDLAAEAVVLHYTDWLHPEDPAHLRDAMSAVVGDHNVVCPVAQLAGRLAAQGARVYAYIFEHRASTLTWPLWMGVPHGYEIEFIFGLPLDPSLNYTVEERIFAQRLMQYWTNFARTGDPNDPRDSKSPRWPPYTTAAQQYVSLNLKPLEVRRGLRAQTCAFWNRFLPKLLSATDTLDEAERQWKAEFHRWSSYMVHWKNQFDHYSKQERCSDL
# In short: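 Rat brain membrane acetylcholinesterase activity measured colorimetrically 0.33 h after compound addition, loss of signal relative to DMSO. Primary screen in duplicate at 25 uM; actives re-run as concentration-response with 50 uM top concentration.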
# [8] = system: rat Monoamine Oxidase, MAO-A, Peripheral (MAOAP), gene 29253; assay: NVS_ENZ_rMAOAP: NovaScreen (NVS) Enzymatic Assay for rat Monoamine Oxidase, MAO-A, Peripheral (MAOAP) (AID 2283237)
# In short: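 Rat liver mitochondrial membranes served as the MAO-A source, with enzyme activity measured by radiometric scintillation counting 1.17 hours after dosing. Loss of signal was fitted against DMSO; primary screen used 25 uM in duplicate, follow-up used concentration series.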
compound,measurement,setting,value
CC(C)(C)OOC(C)(C)C,outcome,[1],inactive
same,outcome,[2],inactive
c1ccc(OP(Oc2ccccc2)Oc2ccccc2)cc1,outcome,[1],inactive
CSC(C)(C)C=NO,outcome,[3],inactive
same,outcome,[4],inactive
ClC1=C(Cl)C2(Cl)C3C(Cl)C(Cl)CC3C1(Cl)C2(Cl)Cl (stereo not drawn),outcome,[5],inactive
O=[N+]([O-])c1ccccc1,outcome,[5],inactive
CC(C)(C)c1ccc(O)cc1,outcome,[6],inactive
Cc1ccc2c(c1N)C(=O)c1ccccc1C2=O,AC50,[6],25 µM (active)
CCCCN(CCCC)SN(C)C(=O)Oc1cccc2c1OC(C)(C)C2,AC50,[7],1.13 µM (active)
Nc1cc2c3c(c1)C(c1ccccc1)=N[C@@H](NC(=O)c1cccnc1)C(=O)N3CC2,outcome,[7],inactive
ClC(Cl)c1ccccc1,outcome,[8],inactive
Cc1ccc(O)cc1C,outcome,[8],inactive
